# Results as given in PubChem BioAssay AID1159506 (National Center for Advancing Translational Sciences (NCATS), 2015).
# Over roughly 59,000 sequences, the read-out has its median near -0.00055; the lowest 2% begin near -2. Shown is part of a subset that was picked to be rich in the lowest values.
# Assay: Identification of proteins required for the processing of the EWS-FLI1 nascent transcript;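 further: robust z of luciferase light less the median z of siRNAs with the same seed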
# Settings: TC32 Ewing sarcoma NR0B1-luc vs CMV-luc (EWS-FLI1 target promoter against control promoter), 48 h; screened at 20 nM (by protocol)
# Summary of the method: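 TC32 Ewing sarcoma cells carrying NR0B1-promoter or CMV-promoter luciferase reporters were reverse-transfected with single siRNAs at 20 nM, three per gene genome-wide. Luminescence was read after 48 h and normalized to non-targeting controls.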
row,Sequence,seed-corrected z-score
1,UAGCAGAUGAGAGACUAUG against MRPS24,-0.269
2,AGAGAUACAAGGUUUGAUC against ARG2,-0.0393
3,UUCUUUUCCAGGUACGUGA against CCDC105,-0.394
4,UGUAGUACGCUCUUGUUCU against GOLGA8EP,-0.41
5,UUUCAUGCGACGGUUUUGG against HOXC4,-0.731
6,UAUCUUCUCACUAACACUC against PEX12,0.599
7,UAGAUUCUCGUGCACAGCC against KIFC3,0.0224
8,UGUGGUUCCAAGGCACGUC against CCER2,-2.12
9,UAAGUAGAUGGAGGACACC against MRGPRF,-2.16
10,UUGUUCUAAAGUAUCCUCC against NDC80,-2.14
11,UCCUUGUCGAAAGAAGUGC against RMND5A,-3.27
12,UGUCAUAUGGGCUUGCUCC against CEP250,-0.255
13,UUAACUUGUUGUAUUGCUG against CCDC109B,1.36
14,AAAUGUGCUCAAACUGUCU against ARL14,-0.125
15,AAUACGAUGACAAUAAGGC against FAM200A,-0.251
16,AAGCUUCUCAUUAAUGCCC against CYB561A3,-1.26
17,UUCCGGAACAUGAAGUGCC against DYRK1B,-0.257
18,UAUUUAUCUAGGCACUUCU against CENPT,0.523
19,UAAAUAGUUCUCGUCUUUC against EHF,0.511
20,UUUCAGCUUCUUGUACUGG against ROCK1P1,-2.99
21,UUCCAGUAUGCUGAUUUCC against SLC8B1,-2.95

row,Sequence,seed-corrected z-score
1,UGAAAUUCCCGUAGAGUUC against CA11,-0.176
2,AUCUUGAUAGGGACCUUGG against PRAP1,0.654
3,UGAAACACCAUUAAAACGG against TDG,0.355
4,UUUCGGUUUCCACUUUUCC against NIPAL3,0.547
5,UCUCCUUACAUAACACUUC against EPHX2,0.0978
6,UCAUAGUCCAGGGUAAGGC against LRP4,-1.11
7,UGACAUACCAGAGGAAGUG against PLEKHH1,-0.0437
8,UUCCUUCCUACUCAGGGUC against S100A5,-2.25
9,UGUCUGUUUGUUGAAACUC against APOA5,-0.451
10,UAGACUACCGGCUUCUUGC against CTRC,-0.112
11,UUCGGGAAAGUAGUCAUGA against NSFL1C,0.0545
12,UAGGAGAUAGCGAUGACCA against NPBWR1,0.302
13,UAGAAAGUCUUUACUAUGU against PIGA,-1.02
14,UUGGUCUAGACUACUCUCC against KRT5,-0.431
15,UUCCUUCUCGUCGUCGUAG against SERPINH1,-0.218
16,UGCAUCUUCUCUUAUGUGC against C16orf90,-1.02
17,UACUUUUGAUGCACUAGUC against ETAA1,-1.14
18,ACAGGUGCAUUGGACUUGG against KCTD15,-3.06
19,UUCGGUCUCAGGACUAUUG against KAT6A,0.686
20,UCUAGGCUCAGCAAUGACU against CD19,0.138
21,UUCGAAGCAUCUUUUGGGC against RPL7P9,-2.28

row,Sequence,seed-corrected z-score
1,GUGUGCAUCAGAUGCUCUG against NUTM2F,1.15
2,AGUAGUCACACUGUUGUGC against NXNL2,-4.17
3,UGUCAUUUUUCUUCGGUUC against PWP2,0.885
4,UCACAAACCACGUUACACG against PABPC3,-0.495
5,UUGAGUUCCAAGAGGACCC against TPBG,0.978
6,UCACGAACUGGACUUUACC against GRM7,-0.806
7,AUCCGAACACCCAUAAGCC against POLK,-0.479
8,UGUAUAACCUGGCUCUCUG against FAM45BP,-0.888
9,UAUUAUCCAGGAUUAAUUC against TMED5,0.444
10,UACACUAGCAUUGCACUCC against ARHGEF19,0.989
11,AGCUUGAUCAUUCUAGUGC against FLJ36777,0.325
12,UCAACCUUUACUGAAGGCC against ARNTL,-0.133
13,UAUGCUUGCAGUCCACUGG against DYNLT3,1.02
14,AUCUUUGUUGCGGAGACUG against OR2T34,-0.514
15,AUUGCAGUCACGAUGAUGG against OR52I2,-1.16
16,UUCUAGAUUAUUAUAGGAC against LRFN5,-0.0413
17,UCUUCGAAAGUGACCAGCA against INTS6,-0.292
18,UAUCUUGUGGUGGUAGAGC against METTL23,0.782
19,UAUAAGAAAUGGUUUUGUC against OR6C6,0.719
20,ACAGAUAUUGUAAAUCUCC against TMEM14C,0.508
21,UUUGGGAUUUCCAUUGUCU against LRP2BP,0.259

row,Sequence,seed-corrected z-score
1,UAGAGGCUCAUCAUAGAUG against GPATCH3,-0.0793
2,UUAGUUCCUGGGUAUCUGC against SNAP47,1.17
3,UGGGUAUUUGAUCUUGUCG against LZTR1,-1.37
4,ACUCUUUUUAAGGUGCUUC against DTX1,-3.91
5,UAGGAUCCAGGGUUAGUUU against RPL18,-2.17
6,UCUACAAGUAAUGAAGGCC against ZFP62,0.853
7,UUCAUGUCCAGGAUAUCCC against OBFC1,-0.538
8,UACAGACAUAUGUACAUCC against CCDC12,-2.89
9,UGUUUCGUAAACAUUCACC against FUT10,-0.285
10,UCCUUUAACGGGAUCUUGU against PI3,0.267
11,UCAUGUAAUCUAGCGAUCG against ENTHD1,0.768
12,AAAUGGUCCAGAAUCCAGC against FOXN2,0.634
13,UUCCAGCACAUAUCGACUC against TMEM8B,-2.4
14,UUCUUAGCCGCGAUGGUCU against DES,0.351
15,UACUUGGACAAGUCCAAGA against LSM7,0.593
16,AAAGAUUGAGGUGGUAUGC against YTHDF3,-2.48
17,UUCUGCUUUGCAUAUCUCC against POU5F1,-2.72
18,UACUGAUUCACAAUGACCU against RNF208,-0.361
19,UUGUGCACCACGAGAGUAG against RAB40AL,-2.28
20,UAACACUUUCAUUCCUGUC against FAM86B1,-1.15
21,UUGGUAUCCAAAGACGAUG against RTKN2,-0.918
